Bioassay records (PubChem)
Rows were chosen to be rich in hits. Some 6.1% of all compounds tested hit in one or more screens of this group.
D1 agonist: activates the human D1 dopamine receptor; HEK293 T-REx D1 cells, calcium flux, agonist mode; P21728; AID 504660; activation, % at 2 µM; actives 1% (n = 360,000); in the data active = activation above about 30%
Target sequence (P21728 whole entry, looked up): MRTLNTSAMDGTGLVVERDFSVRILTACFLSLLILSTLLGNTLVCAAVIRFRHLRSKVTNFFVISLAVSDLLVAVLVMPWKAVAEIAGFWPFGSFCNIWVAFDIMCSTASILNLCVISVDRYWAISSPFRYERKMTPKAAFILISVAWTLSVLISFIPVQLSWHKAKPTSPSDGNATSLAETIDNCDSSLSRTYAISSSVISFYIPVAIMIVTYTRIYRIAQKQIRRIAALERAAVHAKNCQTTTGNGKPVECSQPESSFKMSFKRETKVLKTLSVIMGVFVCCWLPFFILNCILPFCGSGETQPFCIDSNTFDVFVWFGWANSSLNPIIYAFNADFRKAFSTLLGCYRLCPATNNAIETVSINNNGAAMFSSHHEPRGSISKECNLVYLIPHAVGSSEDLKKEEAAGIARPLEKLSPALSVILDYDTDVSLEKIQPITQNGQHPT
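Inducible HEK293 T-REx D1 cells, force-coupled to calcium signalling, were plated at 4000 cells/well with tetracycline and held overnight at 30 C. After no-wash calcium dye loading, compound-evoked calcium rise over 180 s flagged agonists.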
D3 ag: activates the human D3 dopamine receptor; P35462; D3R DiscoveRx beta-arrestin cells, luminescence, 90 min; max activation, %; actives 0.58% (n = 410,000); in the data active = max activation above about 30%
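Cells at 1500/well, incubated overnight, then treated with pinned compounds (dopamine as control) for 90 min at 37 degrees C. DiscoveRx reagent added for 30 - 60 minutes at room temperature; luminescence read.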
D1 antag: human D1 dopamine receptor antagonism. activity change, negative = inhibition, % at 10 µM. AID 504652. actives 3.2% (n = 360,000). P21728. HEK293 TREx D1 cells, calcium flux, dopamine EC80; active compounds read low; in the data active = activity change below about -30%
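Compound effects on dopamine-evoked calcium signalling were measured in tetracycline-induced HEK293 Trex D1 cells. Dopamine at EC80 followed a 180 s compound pre-read, and fluorescence was tracked kinetically for 180 s more.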
D1 PAM: human D1 dopamine receptor positive modulation | potentiation, % at 10 µM | HEK293 TREx D1 cells, calcium flux, dopamine EC20 potentiation | AID 504651 | P21728 | actives 0.036% (n = 360,000); in the data active = potentiation above about 30%
D3 antag: blocks the human D3 dopamine receptor | P35462 | D3R cells, DiscoveRx beta-arrestin luminescence, antagonist mode; active compounds read low | AID 652054 | actives 2.5% (n = 360,000) | max response, negative = inhibition, %; in the data active = max response below about -50%; inconclusive = no clear call, values can overlap the other calls
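Cells expressing the human receptor were seeded at 1500 cells/well, incubated overnight at 37 degrees C in 5% CO2, then exposed to library compounds with dopamine controls for 90 minutes at 37 degrees C before luminescent detection.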
A number is an active result; - = inactive; ? = inconclusive; . = no result given; ! = not confirmed by another sample.

SMILES	D1 agonist	D3 ag	D1 antag	D1 PAM	D3 antag
CCc1cc(=O)oc2c(C)c3c(cc12)CN(CCc1ccccc1)CO3	-	-	-	-	.
COc1cc(-c2cc(OC)c3c(C)oc(C)c3c(=O)c2)ccc1OC(=O)c1cccc(C)c1	-	-	-	-	.
Cc1cc2c(s1)c1cnn(Cc3c(F)ccc(C)c3Cl)c(=O)c1n2C	-	.	-	-	.
CCOCCCNc1nc2c(C)cccn2c(=O)c1/C=C1\SC(=S)N(C(C)CC)C1=O (stereo not given)	114	-	-	-	-
Nc1nc(-c2ccc(Cl)cc2)c(N=Nc2ccc(S(=O)(=O)N3CCOCC3)cc2)s1	-	-	-	-	-53.6
Cc1c(Cl)cccc1NS(=O)(=O)c1ccc(-c2cnc(C3CC3)o2)cc1	-	-	-	-	.
COc1ccc(NC(=O)CSc2nnc(Cc3cccn3C)n2CCc2ccccc2)c(OC)c1	-	-	-	-	-
COc1cc(C(=O)Nc2sc3c(c2C(N)=O)CCC(C)C3)cc(OC)c1OC (stereo not given)	-	-	-	-	.
CN1CCN(C(=O)c2ccccc2NS(=O)(=O)c2ccc(F)cc2)CC1	-	-	-	-	-63
CN(C)C(=O)/C(=C/c1ccc(-c2cccc([N+](=O)[O-])c2)o1)NC(=O)c1ccccc1	-	-	-56.0	-	-
CC1(C(=O)Nc2ccc3c(c2)OCO3)CCN1C(=O)CCc1cccs1 (stereo not given)	.	-	.	.	-
CCn1nc(NS(=O)(=O)c2ccccc2)c2cc3cc(C)ccc3nc21	-	-	-	-	-
COC(=O)Cn1c(C)c(/C=C/c2cc[n+](C)cc2)c2ccccc21	57	-	-	-	-
CCOC(=O)CC1C(=O)NCCN1S(=O)(=O)c1ccc(Cl)c(Cl)c1 (stereo not given)	-	-	-	-	-
CC(=O)CC1(O)C(=O)N(Cc2ccccc2)c2ccccc21 (stereo not given)	-	-	-85	-	-
CCCCNC(=O)c1ccc2c(OCC)n(CCCC)nc2c1	-	-	-	-	-
CCOC(=O)C(=O)Nc1ccc(Oc2ccccc2)cc1	-	-	-33	-	-
CCCSCCCNC(=O)c1cc2n(n1)CCCN(Cc1ccc(C)cc1)C2=O	55.7	-	-	-	.
O=c1c2ccccc2nnn1Cc1nnc(-c2ccccc2Br)o1	47	-	-	-	-
CCCCNC(=O)COC(=O)c1cc(Br)ccc1Cl	-	-	-31	-	-
O=C(Cc1c(Cl)cccc1Cl)Nc1ccc(S(=O)(=O)Nc2ncccn2)cc1	-	-	-	-	-
CC1CCc2nc3ncn(CC(=O)Nc4cccc(C#N)c4)c(=O)c3cc2C1 (stereo not given)	-	-	-	-	.
Cc1ccccc1CSc1nc2ccsc2c(=O)n1CCC(C)C	-	-	-	-	.
O=C(c1cnn2c(C(F)F)cc(-c3ccccc3)nc12)N1CCN(Cc2ccc3c(c2)OCO3)CC1	-	-	-	-	-75
COc1ccc(-c2noc(Cn3c(=O)c4ccccc4n(CC(=O)Nc4cccc(C(F)(F)F)c4)c3=O)n2)cc1	-	-	-	-	.
SMILES	D1 agonist	D3 ag	D1 antag	D1 PAM	D3 antag
COc1ccc([C@H]2CC(=O)C=C(c3ccc(C)c(F)c3)C2)cc1	56.3	-	-	-	?
CCOC(=O)N1CCC(NC(=O)c2cnn(-c3ccc(C)cc3C)c2C2CCN(C(=O)OC(C)(C)C)CC2)CC1	-	-	-	-	.
COc1ccccc1N1CCN(S(=O)(=O)CCNC(=O)CC2CCCC2)CC1	.	-	.	.	-
Cc1ccc2[nH]c(=O)c(N3CCOCC3)c(-c3ccccc3)c2c1	-	33	-	-	-
COc1ccc(CCNc2ccc(S(=O)(=O)N3CCN(C)CC3)cc2[N+](=O)[O-])cc1	-	-	-32	-	-
O=C(N/N=C/c1ccc([N+](=O)[O-])o1)C(=O)Nc1ccc(C(=O)O)cc1	-	-	-	-	-
CC(=O)OC1C(=O)N(Cc2ccccc2)C1c1ccc(C)cc1 (stereo not given)	.	-	.	.	-
CC1CCN(CCCn2c(=S)[nH]c3ccccc3c2=O)CC1	-	-	-	-	-
CCOC(=O)c1cn[nH]c1N	-	-	-	-	-
CC1(c2ccc(OC(F)F)cc2)NC(=O)N(CC(=O)NC2CCCCC2)C1=O (stereo not given)	-	-	-	-	-
CCOc1ccc(N/C(N)=N/c2nc(CSc3nnnn3-c3ccccc3)cc(=O)[nH]2)cc1	-	-	-	-	-
CCOc1ccc([C@@H]2CC=C(C(=O)O)[C@H](c3ccc(Cl)cc3)N2S(=O)(=O)c2ccc(C)cc2)cc1	-	-	-	-	-72.8
Cc1ccc(OCCNC(=O)c2cccc(Oc3ccc(C(F)(F)F)cc3[N+](=O)[O-])c2)cc1	44	-	-	-	-
CCN(CC)c1ccc(C=C2C(=O)OC(c3ccccc3)OC2=O)cc1 (stereo not given)	-	-	-	-	-
O=S(=O)(Nc1ccc2c(c1)nc1n2CCN(Cc2ccccc2)C1)c1ccc(F)cc1	-	-	-	-	-
O=C(Nc1ccccc1)c1cccc(N2C(=O)C3C4C=CC(C5CC45)C3C2=O)c1 (stereo not given)	-	-	-38.0	-	-
Cc1ccc(NC(=O)N2CCCC2C(=O)Nc2ccc3c(c2)OCCO3)cc1 (stereo not given)	-	-	-	-	-
CCN(CCC(=O)Nc1cc(OC)cc(OC)c1)Cc1ccccc1	-	-	-	-	-67
C[C@@H](NC(=O)c1nc[nH]c1C(=O)N[C@@H](Cc1ccccc1)C(=O)OCc1ccccc1)c1ccccc1	-	-	-	-	?
Cc1ccc(C(=O)NNC(=O)CSc2nnc3c(n2)[nH]c2ccc(C)cc23)cc1	-	-	-	-	-
Cc1cccc(OCC(=O)N/N=C\c2cccn2C)c1C	-	-	-	-	-
O=C(NCCN1CCOCC1)c1csc2c1CCCCC2	-	-	-	-	-52.1
COc1ccccc1CNc1nc(Nc2cccc(-c3cnco3)c2)c2sccc2n1	.	-	.	.	-
CCOC(=O)C1=C(Cn2cnc3ccccc32)NC(=O)NC1c1cc(C)ccc1C (stereo not given)	-	34	-	-	-
CCC(=O)N1CCc2cc(S(=O)(=O)NCCC(=O)NCc3ccc(F)cc3)ccc21	-	-	-	-	-
SMILES	D1 agonist	D3 ag	D1 antag	D1 PAM	D3 antag
Brc1ccc(-c2ccc(CNCc3ccccn3)o2)cc1	-	-	-	-	-73.5
Cc1ccccc1C(=O)NC1CCN(CC(=O)Nc2ccccc2Cl)CC1	-	-	-	-	-
N=C(N)N	.	-	.	.	.
Cc1ccc(NC(=O)C2CCCN(S(=O)(=O)c3ccc4c(c3)oc(=O)n4C)C2)cc1Cl (stereo not given)	-	-	-30.9	-	.
COc1cccc(NC(=O)COC(=O)c2c(F)cccc2Cl)c1	-	-	-	-	-61.5
Cn1c(=O)c2c(nc(SCCN3CCCCC3)n2Cc2ccc(Cl)cc2)n(C)c1=O	-	-	-	-	-51.3
CC1(C)CC(=O)c2c(-c3cccs3)n[nH]c2C1	-	-	.	-	-
COc1ccc(CCN2C(=O)CSC2c2cccc([N+](=O)[O-])c2)cc1OC (stereo not given)	-	-	-30.2	-	-
CC(C)n1nc(C(=O)Nc2ccc3c(c2)OCO3)c2ccccc2c1=O	-	-	-32.5	.	-
O=C(Cn1c(S(=O)(=O)Cc2ccccc2)nc2ccccc21)N1CCCCC1	-	-	-35.3	.	-
Cc1cccc(NC(=O)c2ccc(-n3cccn3)c([N+](=O)[O-])c2)c1	-	-	-	-	-
